Measurements from PubChem BioAssay (NCI).
The panel holds about 79,000 compounds, 15% with a hit somewhere; the sample as a whole holds those more often. A number with no mark means an inactive call. Active and inactive are the calls of the source. Cut-off read from the data, not from the text of the source: active = growth inhibition above about 70%; inactive = the rest.

Tests used:
[1] = NCI Yeast Anticancer Drug Screen. Data for the rad50 strain (AID 155);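 note: 0% = growth of vehicle-only cultures of the same strain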; conditions: S. cerevisiae rad50 strain growth inhibition; at 50.0 µM; active compounds read high
In short: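 Genetically altered yeast (DNA repair pathway); compound treatment; growth inhibition vs vehicle ctrl.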

[2] = NCI Yeast Anticancer Drug Screen. Data for the mec2-1 strain (AID 157); conditions: S. cerevisiae mec2-1 strain, at 50.0 µM, active compounds read high
In short: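 mec2-1 yeast strain, carrying an alteration in DNA damage repair or cell cycle control, was exposed to compounds; growth inhibition was measured relative to vehicle-treated controls.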

[3] = NCI Yeast Anticancer Drug Screen. Data for the sgs1 mgt1 strain (AID 161);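 note: 0% = growth of cultures given vehicle only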; conditions: S. cerevisiae sgs1 mgt1 strain, at 50.0 µM, active compounds read high
In short: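 Yeast cells carrying a defined DNA-repair defect were exposed to test compounds. Growth inhibition was measured relative to vehicle-treated controls.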

[4] = NCI Yeast Anticancer Drug Screen. Data for the cln2 rad14 strain (AID 165);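 note: 0% = growth equal to vehicle treated cultures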; conditions: S. cerevisiae cln2 rad14 strain, at 50.0 µM, active compounds read high
In short: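 Yeast carrying cln2 and rad14 alterations (cell cycle control and DNA damage repair) were exposed to compounds. Growth inhibition was measured against vehicle-treated controls.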

[5] = NCI Yeast Anticancer Drug Screen. Data for the bub3 strain (AID 167); conditions: S. cerevisiae bub3 mutant strain, at 50.0 µM, active compounds read high
In short: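 Yeast carrying a defined mutation is treated with each compound, and growth is compared with that of vehicle-exposed cells to give inhibition.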

[6] = NCI Yeast Anticancer Drug Screen. Data for the mlh1 rad18 strain (AID 175); conditions: S. cerevisiae mlh1 rad18 strain growth inhibition; at 50.0 µM; active compounds read high
In short: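 Growth inhibition of the yeast strain was measured after compound exposure and expressed relative to vehicle-treated controls. The strain carries defined defects in DNA damage repair.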

Compound	growth inhibition [1]	growth inhibition [2]	growth inhibition [3]	growth inhibition [4]	growth inhibition [5]	growth inhibition [6]
CC(C)(C)C(O)CC(O)(C(F)(F)F)C(F)(F)F (stereo not drawn)	-2.45%	-21.1%	-12.8%	19.6%	-5.9%	-1.9%
CC(=O)Nc1ccc(/C=C2/C(=O)ON=C2C)cc1	6.75%	6.6%	6%	11.8%	3.95%	13.4%
CSc1nc(NC2OCC(O)C(O)C2O)c(Br)c(=O)n1C (stereo not drawn)	9.05%	15.8%	-0.75%	1.95%	6.3%	
O=C(N/N=C/c1ccc(Cl)cc1)c1cc(-c2ccccc2)nc2ccccc12	5.95%	22.3%	17.4%	21.7%	2%	-5.7%
COc1ccc(COc2ccc([N+](=O)[O-])cc2)cc1	-12.2%	5%	-4.45%	-9%	-13.9%	-2.25%
COc1cccc(NC(=S)NNC(=S)NNc2ccccc2)c1	59.4%	60.2%	70.3% (active)	43%	65.2%	63.6%
CN(C)S(=O)(=O)Oc1ccccc1N	5.9%	-4.5%	20.9%	18.7%	-5.15%	15.8%
CC12CCC(=O)C=C1CCC1C2CCC2(C)C(C(=O)Cn3c(=O)[nH]cc(F)c3=O)CCC12 (stereo not drawn)	19.9%	1.85%	25.9%	8.85%	6.55%	11%
CC(Oc1ccccc1-c1ccccc1)C(=O)O (stereo not drawn)	6.95%	-22.2%	-5.9%	5.45%	-1.9%	15.1%
N#Cc1c(N)ncn1C1OC(CO)C(O)C1O (stereo not drawn)	-17.6%	-7.6%	-20.9%	-16.3%	0.15%	-13.3%
Nc1c(Cl)cc2c(c1Br)Cc1cc(F)ccc1-2	-0.15%	2.15%	-3.55%	-0.05%	14.8%	-9.65%
CC(=O)NC(Cc1ccc(OC(C)=O)c(OC(C)=O)c1)C(C)=O (stereo not drawn)	-10.4%	9.7%	-0.7%	-8.3%	-10.6%	6%
COc1cc(OC)c(NC(=O)NC(C)(C)C)cc1Cl	-3.35%	9.4%	17.1%	-2.5%	18.6%	23.4%
CCOC(=O)c1cc2c(C(=O)c3ccc([N+](=O)[O-])cc3)c(C(C)=O)ccc2[nH]1	3.15%	-0.45%	-1.2%	-3.55%	19%	-45.6%
Cc1ccc(S(=O)(=O)N/N=C/C(C)c2cccnc2)cc1 (stereo not drawn)	-9%	6.8%	4%	13.6%	5.9%	7.05%
O=C1C(Cl)C(c2ccccc2)N1n1cnc2ccccc2c1=O (stereo not drawn)	-16.2%	-2.15%	-24.1%	-3.3%	3.9%	-12.7%
CC(C)(O)C(F)(F)F	13.8%	-5.85%	27.1%	12.2%	-3.4%	25.5%
CC(=O)OC1CCC23COC(CC(C)C2C)C3(Cl)C1 (stereo not drawn)	-0.7%	-4.65%	-3.25%	-8.1%	-11.2%	5.05%
CCOC(=O)C(C)(C)Oc1ccc2c(=O)cc(-c3ccc(Cl)cc3)oc2c1	-19.6%	-20.1%	-30.3%	-14.5%	-38.9%	-29.4%
O=C(O)COc1ccc([N+](=O)[O-])cc1/C=C1/SC(=S)N(c2ccccc2)C1=O	14.7%	10.3%	18.9%	2.5%	-1.6%	11.2%

Compound	growth inhibition [1]	growth inhibition [2]	growth inhibition [3]	growth inhibition [4]	growth inhibition [5]	growth inhibition [6]
CCOC(=O)C(Br)CN1C(=O)c2ccccc2C1=O (stereo not drawn)	5.5%	-7.1%	-5.35%	12.6%	42%	13.6%
CC[n+]1c(-c2ccccc2)c2cc(NCCCN)ccc2c2ccc(N)cc21	33%	15.8%	8.8%	6.3%	3.75%	40.5%
C=C(C)COc1ccc(C2OCC(CC)C(CCC)O2)cc1 (stereo not drawn)	-4.3%	-10.6%	-7.5%	-45%	5%	-9.25%
CC(=O)/C(=C/n1c(=S)sc2ccccc21)C(=O)Nc1ccccc1C	-3.75%	0.9%	54.4%	15.9%	9.2%	41.6%
CC1(C)C(O)c2ccccc2OC1N1CCN(C2Oc3ccccc3C(O)C2(C)C)CC1 (stereo not drawn)	-18.4%	-1.35%	23.8%	-4.65%	-10.8%	-8.6%
Cc1cc2c(s1)C(=O)c1sccc1C2=O	89.7% (active)	90.8% (active)	89.8% (active)	91.5% (active)	87.2% (active)	89% (active)
Cc1[nH]c(-c2ccccc2)c2nc(N(C)C)oc(=O)c12	-11.4%	29.3%	17.4%	10.5%	34.1%	-5.25%
O=C1NCC/C1=C\c1ccc(Cl)c(Cl)c1	9.4%	-12.4%	-10.3%	-17.6%	-7.7%	-13.5%
O=C1NC2Cc3ccccc3C(C2)O1 (stereo not drawn)	2.8%	-0.9%	1.85%	-1.95%	15.9%	11.8%
Cc1ccc(N=Cc2ccc3c(c2)OCO3)cc1C	8.05%	6.2%	9.65%	40.6%	10.1%	29.2%
Cc1ccc(S(=O)(=O)OC2CC(C(C)(C)C)CCC2c2ccccc2)cc1 (stereo not drawn)	-29.1%	-7%	-48.9%	-84.2%	-5.15%	5.9%
NC(=O)Cc1c[nH]c2ccccc12	39.7%	-3.95%	14.3%	-37.2%	33.4%	48.6%
Cc1nnc2c3[nH]c4ccccc4c3c(Cl)nn12	-3.3%	-7.25%	3.55%	-52.2%	-10.8%	-11.1%
CC(=O)C1=C(C)N2C(=NC3=C(CCc4ccccc43)C2c2ccc(F)cc2)S1 (stereo not drawn)	-5.6%	-23.9%	-15.4%	11.3%	-21.8%	-9.8%
COc1ccc2nc3c(=O)[nH]c(=O)nc-3n(CC(O)C(O)C(O)CO)c2c1 (stereo not drawn)	24.9%	6.9%	16.1%	25.3%	10.9%	34.2%
COC(=O)c1nnn(-c2ccccc2C(C)C)c1C(=O)c1ccccc1	7%	-8.85%	-0.9%	-5.75%	-21.4%	24.5%
COc1cc(C=O)ccc1OC(C)=O	-33.3%	-15.3%	-35.9%	-31.4%	-10.6%	-24.3%
CC1CS(=O)(=O)O1 (stereo not drawn)	-4.45%	-6.75%	-18.6%	9.5%	10.3%	6.8%
O=C1C(=O)N(c2ccccc2Cl)C(=O)N1Cc1ccccc1	10.7%	8.45%	0.95%	13.8%	2.75%	2.1%
